High-throughput results deposited in PubChem by National Center for Advancing Translational Sciences (NCATS).
HT1080 IDH1KD tx: kills HT-1080 cells with IDH1 knockdown | Potency, µM (titrated, usually from 46.1 µM), without a hit: top-dose activity, negative = toxicity, most hits filed as cytotoxic | 360,000 tested, 2% active | HT-1080 IDH1 knockdown viability, ATP luminescence, 48 h | AID 686971;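 further: 0% = DMSO wells and -100% = cell-free medium wells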
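After a 2 h attachment period, IDH1KD HT-1080 cells took pin-transferred compound for 48 h at 37 °C; ATP-based luminescence after 10 min room-temperature reagent incubation reported viability.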
HT1080-NT tox: kills 2HG-producing HT-1080-NT fibrosarcoma cells | Potency, µM (doses to about 46.1 µM), for inactives: top-dose activity, negative = less viability, most hits filed as cytotoxic | HT-1080-NT fibrosarcoma viability, CellTiter-Glo ATP luminescence, 48 h | 360,000 tested, 1.6% active | AID 686970;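 further: NT is the 2HG producing partner of a matched IDH1 knockdown line; 0% = DMSO-treated cells and -100% = media-only wells without cells; nearly all actives have a fitted effect of over 55% in size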
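Viability of the 2HG-overproducing fibrosarcoma line after 48 hours of compound exposure at 37 degrees C was determined by luminescence with CellTiter-Glo, and concentration-effect curves were then fitted and categorized.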
TDP1 cell CPT: growth inhibition of DT40 Tdp1-/-;hTDP1 cells with camptothecin (screen for TDP1 inhibitors); chicken DT40 Tdp1-/-;hTDP1 cells + 20 nM CPT, ATP luminescence, 48 h; Potency, µM (top dose mostly 46.2 µM), inactives show at the top dose activity change, negative = growth inhibition, actives largely listed as inhibitors; 420,000 tested, 12% active; AID 686979; further: nearly all actives have a fitted effect of over 55% in size
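Cell growth measured by CellTiter-Glo luminescence after a minimum 48 h, 37 C compound exposure with 20 nM CPT in Tdp1-knockout DT40 cells stably expressing hTDP1, seeded 400/well; qHTS titration format.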
KB-3-1 cytotox: KB-3-1 parental cell cytotoxicity. KB-3-1 viability, CellTiter-Glo ATP luminescence, 72 h. Potency, µM (series often up to 46.1 µM), actives largely listed as cytotoxic. 400,000 tested, 1.4% active. AID 1347075; further: nearly all actives have a fitted effect of over 60% in size
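Cytotoxicity in the drug-sensitive parental line KB-3-1 was scored as loss of CellTiter-Glo luminescence following 72 h incubation with compound. Values come from curve fitting of normalized concentration-response data.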
KB-V1 MDR tox: KB-V1 MDR subline cytotoxicity; Potency, µM (series often up to 46.1 µM), usual class: cytotoxic; 400,000 tested, 3.4% active; KB-V1 MDR cells viability, CellTiter-Glo, 72 h; further: nearly all actives have a fitted effect of over 60% in size
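Cells of the MDR subline KB-V1 are plated, dosed with compound at multiple concentrations, and incubated 72 h at 37 degrees C; CellTiter-Glo is then added and luminescence read after 10 min.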
TDP1 cell noCPT: qHTS for Inhibitors of human tyrosyl-DNA phosphodiesterase 1 (TDP1): qHTS in cells in absence of CPT | 420,000 tested, 15% active | Potency, µM (titrated, usually from 46.2 µM), without a hit: at the highest dose activity change, negative = growth inhibition, most hits filed as inhibitors | DT40 Tdp1-/- hTDP1 cells, no CPT, ATP luminescence, 48 h; further: nearly all actives have a fitted effect of over 55% in size
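Readout: luminescence from CellTiter-Glo after 30 min in the dark at RT. Cells: DT40 Tdp1-/- with stable hTDP1, 400/well. Exposure: compounds alone, ≥48 hr, 37 °C.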
* hit, by the source's call; [ ] = another dose, or the depositor's remark. Rows were chosen to be rich in hits. Some 19% of all compounds tested hit in one or more screens of this group. The call rests on the fitted dose curve; in most records, active means well fitted curve in the direction sought with a large enough effect; inconclusive means small, poorly fitted or top-dose-only effect, or another doubt; inactive means no such curve, though single readings can be large; an effect the other way counts as inactive or inconclusive. Unless noted, on the % scale 0 is the no-effect control and ±100 the full control effect; potency means the concentration at half of the fitted maximal effect.

How did Cc1cc(OCC(=O)Nc2ccc(N3CCN(C(=O)c4ccco4)CC3)cc2)cc(C)c1Cl do in these assays?
HT1080 IDH1KD tx: 3%; HT1080-NT tox: 0%; TDP1 cell CPT: 9.2µM*; KB-3-1 cytotox: inactive; KB-V1 MDR tox: inconclusive; TDP1 cell noCPT: 10µM*

How did CCOC(=O)c1ccc(NC(=O)c2nc[nH]c2C(=O)N[C@@H](C)CO)cc1 do in these assays?
HT1080 IDH1KD tx: 0%; HT1080-NT tox: 1%; TDP1 cell CPT: -1%; KB-3-1 cytotox: inactive; KB-V1 MDR tox: inactive; TDP1 cell noCPT: 21µM*

What do the screens show for `CCN1CCCc2cc(CN(CCN3CCOCC3)C(=S)Nc3cc(F)cc(F)c3)ccc21`?
HT1080 IDH1KD tx: 1%; HT1080-NT tox: 0%; TDP1 cell CPT: inconclusive; KB-3-1 cytotox: inconclusive; KB-V1 MDR tox: inconclusive; TDP1 cell noCPT: 21µM*

Results for [O-]/[N+](=C\c1ccccc1)c1ccccc1 ?
HT1080 IDH1KD tx: 11%; HT1080-NT tox: 6%; TDP1 cell CPT: inconclusive; KB-3-1 cytotox: inactive; KB-V1 MDR tox: inactive; TDP1 cell noCPT: inconclusive

How did CCOc1ccccc1NC(=O)c1cc(S(=O)(=O)NCc2ccco2)ccc1F do in these assays?
HT1080 IDH1KD tx: 2%; HT1080-NT tox: -3%; TDP1 cell CPT: 15µM*; KB-3-1 cytotox: inactive; KB-V1 MDR tox: inactive; TDP1 cell noCPT: -82%

What do the screens show for `COc1ccccc1COc1ccc2c(C)c(CC(=O)O)c(=O)oc2c1C`?
HT1080 IDH1KD tx: 8%; HT1080-NT tox: 12%; TDP1 cell CPT: 4%; KB-3-1 cytotox: inactive; KB-V1 MDR tox: inactive; TDP1 cell noCPT: 9%

What do the screens show for `CCOC(=O)C1CCN(C(c2cc(OC)c(OC)c(OC)c2)c2sc3nc(C)nn3c2O)CC1` (stereo unspecified)?
HT1080 IDH1KD tx: 5%; HT1080-NT tox: -1%; TDP1 cell CPT: inconclusive; KB-3-1 cytotox: inactive; KB-V1 MDR tox: inactive; TDP1 cell noCPT: -29%

How did CCCN1C2CCCC1CC(NC(=O)Nc1ccc(C(C)C)cc1)C2 (stereo unspecified) do in these assays?
HT1080 IDH1KD tx: -13%; HT1080-NT tox: -10%; TDP1 cell CPT: 23µM*; KB-3-1 cytotox: inactive; KB-V1 MDR tox: inactive; TDP1 cell noCPT: inconclusive

Results for CN1CC(=O)N(CC(=O)Nc2ccc(N3CCOCC3)cc2)C1=O ?
HT1080 IDH1KD tx: -11%; HT1080-NT tox: -1%; TDP1 cell CPT: 4%; KB-3-1 cytotox: inactive; KB-V1 MDR tox: inactive; TDP1 cell noCPT: -21%

What do the screens show for `COC(=O)[C@]12CCCCC=C1N(Cc1ccco1)C(=O)[C@H](CC(=O)NCc1cccs1)C2`?
HT1080 IDH1KD tx: 10%; HT1080-NT tox: 7%; TDP1 cell CPT: inconclusive; KB-3-1 cytotox: inactive; KB-V1 MDR tox: inactive; TDP1 cell noCPT: 23µM*

Results for O=S(=O)(N[C@H]1C[C@@H](NS(=O)(=O)OCC(Cl)(Cl)Cl)C2CCCCC21)OCC(Cl)(Cl)Cl (stereo partly specified) ?
HT1080 IDH1KD tx: -11%; HT1080-NT tox: -8%; TDP1 cell CPT: inconclusive; KB-3-1 cytotox: inconclusive; KB-V1 MDR tox: inactive; TDP1 cell noCPT: 23µM*

How did COc1ccc(Cn2ccc3nc(C)c(C(=O)Nc4ccc(OC)cc4)cc3c2=O)cc1 do in these assays?
TDP1 cell CPT: -15%; KB-3-1 cytotox: inconclusive; KB-V1 MDR tox: inactive; TDP1 cell noCPT: -20%

How did O=S1(=O)CCO[C@H]2CCCC[C@@H]2N1Cc1ccc(Cl)cc1 do in these assays?
TDP1 cell CPT: inconclusive; KB-3-1 cytotox: inactive; KB-V1 MDR tox: inconclusive; TDP1 cell noCPT: 20µM*

Results for C[C@H](CO)N1C[C@H](C)[C@@H](CN(C)S(C)(=O)=O)Oc2c(NC(=O)Nc3ccc(C(F)(F)F)cc3)cccc2C1=O ?
HT1080 IDH1KD tx: -6%; HT1080-NT tox: -23%; TDP1 cell CPT: 23µM*; KB-3-1 cytotox: inactive; KB-V1 MDR tox: inactive; TDP1 cell noCPT: inconclusive

What do the screens show for `N#Cc1c(N)nc2c(c1N)CC(COc1ccccc1)O2` (stereo unspecified)?
HT1080 IDH1KD tx: 19%; HT1080-NT tox: 26%; TDP1 cell CPT: -1%; KB-3-1 cytotox: inactive; KB-V1 MDR tox: inconclusive; TDP1 cell noCPT: 0%

Results for CCS(=O)(=O)c1ccc(O)c(NC(=O)c2cc(-c3ccccn3)nc3ccccc23)c1 ?
HT1080 IDH1KD tx: -1%; HT1080-NT tox: -3%; TDP1 cell CPT: inconclusive; KB-3-1 cytotox: inactive; KB-V1 MDR tox: inactive; TDP1 cell noCPT: inconclusive

Results for O=C(COC(=O)COc1ccc(Cl)cc1)Nc1ccc(N2CCOCC2)cc1 ?
HT1080 IDH1KD tx: 14%; HT1080-NT tox: 23%; TDP1 cell CPT: -1%; KB-3-1 cytotox: inactive; KB-V1 MDR tox: inactive; TDP1 cell noCPT: 6%

Results for Cc1ccc(CN2CCCCC2C(=O)Nc2ccc(Oc3cccnc3)cc2)o1 (stereo unspecified) ?
HT1080 IDH1KD tx: -21%; HT1080-NT tox: inconclusive; TDP1 cell CPT: 5.2µM*; KB-3-1 cytotox: 5.2µM*; KB-V1 MDR tox: 8.2µM*; TDP1 cell noCPT: 7.3µM*

How did COc1ccc(NC(=O)c2ccc(NC(=O)COC(=O)c3cnc(C)cn3)cc2)cc1 do in these assays?
HT1080 IDH1KD tx: 18%; HT1080-NT tox: 15%; TDP1 cell CPT: -11%; KB-3-1 cytotox: inactive; KB-V1 MDR tox: inactive; TDP1 cell noCPT: -20%

How did CCC(C)NC(=O)CC(NS(=O)(=O)c1ccc(C)cc1)c1ccc(OC)cc1 (stereo unspecified) do in these assays?
HT1080 IDH1KD tx: 11%; HT1080-NT tox: 0%; TDP1 cell CPT: -3%; KB-3-1 cytotox: inactive; KB-V1 MDR tox: 8.2µM*; TDP1 cell noCPT: 0%

What do the screens show for `CC(C)(C)OC(=O)N1CCC(C(=O)N[C@H](C(=O)O)c2ccccc2)(c2ccccc2)CC1`?
HT1080 IDH1KD tx: 0%; HT1080-NT tox: -2%; TDP1 cell CPT: -7%; KB-3-1 cytotox: inactive; KB-V1 MDR tox: inactive; TDP1 cell noCPT: -11%

How did Cn1nc(C(=O)OCC(=O)Nc2ccc3ccccc3c2)c2ccccc2c1=O do in these assays?
HT1080 IDH1KD tx: 8%; HT1080-NT tox: 17%; TDP1 cell CPT: 1%; KB-3-1 cytotox: inactive; KB-V1 MDR tox: inactive; TDP1 cell noCPT: 0%

What do the screens show for `CC(=O)Nc1cc(C(=O)N2CCSCC2)cc2ncn(CCc3ccccn3)c12`?
TDP1 cell CPT: -3%[9.04 µM]; TDP1 cell noCPT: -6%

Results for O=C(Nc1cccc(Cl)c1)c1csc([C@H]2C[C@H](O)[C@@H](CO)O2)n1 ?
HT1080 IDH1KD tx: -4%; HT1080-NT tox: 14%; TDP1 cell CPT: 18µM*; KB-3-1 cytotox: inactive; KB-V1 MDR tox: inactive; TDP1 cell noCPT: inconclusive

What do the screens show for `COc1ccc(OC)c(CN2CCN(CCc3ccccc3)C(CCO)C2)c1` (stereo unspecified)?
HT1080 IDH1KD tx: 0%; HT1080-NT tox: 6%; TDP1 cell CPT: 12µM*; KB-3-1 cytotox: inactive; KB-V1 MDR tox: inactive; TDP1 cell noCPT: inconclusive
